This is an account of results in PubChem BioAssay (Tox21).

The structures appear in SMILES notation. Several values for one entry are separate records, joined by “and”; a condition that tells them apart may be missing. Identical values can stand only once. Inconclusive results are not listed. Some structures have more than one record in an assay (separate samples or runs), and their calls can disagree. Activity calls are given as the source filed them. Unless noted, the call rests on the fitted dose curve; in most records, active means well fitted curve in the direction sought with a large enough effect in the repeat runs; inconclusive means weak or mixed curves; inactive means no such curve, though single readings can be large; an effect the other way counts as inactive or inconclusive.

A short description of assay [1]: qHTS assay to identify small molecule agonists of the peroxisome proliferator-activated receptor delta (PPARd) signaling pathway - cell viability counter screen (AID 743211). Further: nearly all actives have a fitted effect of over 55% in size. Further: potency means the concentration at half of the fitted maximal effect. An outline of the steps:
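Viability of GeneBLAzer PPARd UAS-bla HEK293H cells was assessed after 17 h compound incubation at 37C, using CellTiter-Glo reagent added after the reporter read and luminescence recorded 30 min later.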

Assay [2] deals with Peroxisome proliferator-activated receptor delta (Homo sapiens) (UniProt Q03181). As to the kind of experiment: qHTS assay to identify small molecule agonists of the peroxisome proliferator-activated receptor delta (PPARd) signaling pathway (AID 743212; calls by dose curve). An outline of the steps:
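GeneBLAzer PPARd UAS-bla HEK293H cells (beta-lactamase reporter under UAS control), plated and rested 5 h at 37 C, then exposed to compounds in DMSO at 37 C; LiveBLAzer B/G FRET substrate added, 2 h room temperature, fluorescence read.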

Assay [3] is described as follows: qHTS assay to identify small molecule antagonists of the peroxisome proliferator-activated receptor delta (PPARd) signaling pathway - cell viability counter screen (AID 743213). Further: nearly all actives have a fitted effect of over 50% in size. Further: potency means the concentration at half of the fitted maximal effect. An outline of the steps:
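Agonist-stimulated (L165041, 300 nM final) HEK293H PPARd UAS-bla cells are exposed to compounds for 17 h at 37 C, and ATP-based luminescence (CellTiter-Glo) from the same wells reports cytotoxicity.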

Assay [4] concerns the target Peroxisome proliferator-activated receptor delta (Homo sapiens) (UniProt Q03181). Kind of assay: qHTS assay to identify small molecule antagonists of the peroxisome proliferator-activated receptor delta (PPARd) signaling pathway (AID 743215; active means well fitted inhibition curve with a large enough effect in the signal ratio in the repeat runs, not every such curve was filed as active; the % refers to the signal ratio; further: series mostly up to about 62 µM). The gist of the method: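 HEK293H UAS-bla, PPARd; agonist L165041 300 nM final with cpd in DMSO; 37 C 17 h; FRET substrate, RT 2 h; fluorescence intensity.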

Assay [5] is described as follows: qHTS assay to identify small molecule agonists of the farnesoid-X-receptor (FXR) signaling pathway - cell viability counter screen (AID 743218). Further: nearly all actives have a fitted effect of over 45% in size. Further: potency means the concentration at half of the fitted maximal effect. An outline of the steps: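 Parallel cytotoxicity test: compound-treated (16 h, 37 C) HEK 293T FXR-bla reporter cells were lysed with CellTiter-Glo and luminescence recorded.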
Assay [6] in a line: qHTS assay to identify small molecule antagonists of the farnesoid-X-receptor (FXR) signaling pathway - cell viability counter screen (AID 743221; active means well fitted cell-killing curve with a large enough effect in the repeat runs, not every such curve was filed as active; further: nearly all actives have a fitted effect of over 50% in size; further: potency means the concentration at half of the fitted maximal effect). An outline of the steps:
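Quantitative HTS of the Tox21 10K library run in parallel with the beta-lactamase reporter read. HEK 293T cells carrying a UAS-driven bla reporter got compound and 50 uM CDCA (final) for 16 h; ATP-based luminescence followed.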

Assay [7] has as its target Vitamin D3 receptor (Homo sapiens) (UniProt P11473). Kind of assay: qHTS assay to identify small molecule agonists of the vitamin D receptor (VDR) signaling pathway (AID 743222; calls by dose curve). The gist of the method:
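In VDR-bla cells, compound-induced beta-lactamase expression is quantified by FRET substrate fluorescence. Treatment lasts 16 h at 37C; substrate develops 2 h at room temperature.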

Assay [8] shares this target. As to the kind of experiment: qHTS assay to identify small molecule antagonists of the vitamin D receptor (VDR) signaling pathway (AID 743223; active means well fitted inhibition curve with a large enough effect in the signal ratio in the repeat runs, not every such curve was filed as active; the % refers to the signal ratio; further: potency means the concentration at half of the fitted maximal effect). The gist of the method: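 Fluorescence from LiveBLAzer B/G FRET substrate, read after 2 h at room temperature, reflects beta-lactamase reporter activity in VDR-bla cells treated 16 h at 37C with compounds and agonist 1alpha,25-dihydroxyvitamin D3 (3 nM final).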

Assay [9] can be described thus: qHTS assay to identify small molecule agonists of the vitamin D receptor (VDR) signaling pathway - cell viability counter screen (AID 743224). Further: nearly all actives have a fitted effect of over 50% in size. Further: potency means the concentration at half of the fitted maximal effect. An outline of the steps: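 Plated VDR-bla cells (4 h, 37C) received compound, incubated 16 h, then LiveBLAzer substrate 2 h RT; CellTiter-Glo added afterwards, luminescence read at 30 min.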
Assay [10] in a line: qHTS assay to identify small molecule antagonists of the vitamin D receptor (VDR) signaling pathway - cell viability counter screen (AID 743225). Further: nearly all actives have a fitted effect of over 50% in size. Further: potency means the concentration at half of the fitted maximal effect. The gist of the method: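 Cells (VDR-UAS-bla HEK 293T) are plated, rested 4 h at 37C, dosed with compound and 3 nM final 1-alpha,25-dihydroxy vitamin D3, and incubated 16 h. Viability is taken from CellTiter-Glo luminescence in the reporter wells.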

Assay [11] can be described thus: qHTS assay to identify small molecule agonists of the NFkB signaling pathway - cell viability counter screen (AID 1159515; calls by dose curve; further: nearly all actives have a fitted effect of over 55% in size; further: potency means the concentration at half of the fitted maximal effect). An outline of the steps:
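Using the same wells as the NFkB reporter read, ME-180 NFkB-bla cells given compounds for 5 hr were assessed for viability via CellTiter-Glo, with luminescence taken after a 30 min room-temperature incubation.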

Assay [12] can be described thus: qHTS assay to identify small molecule antagonists of the retinoid-related orphan receptor gamma (ROR-gamma) signaling pathway - cell viability counter screen (AID 1159520). Further: nearly all actives have a fitted effect of over 50% in size. Further: potency means the concentration at half of the fitted maximal effect. The gist of the method: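 Tet-on ROR gamma CHO cells (1,000/well) were plated 4 hr, given compounds in DMSO for 2 hr at 37 C, then induced with 1 uM final doxycycline for 16 hr. Viability was read as ATP by CellTiter-Glo luminescence after 30 min.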

Assay [13] concerns the target Nuclear receptor ROR-gamma (Homo sapiens) (UniProt P51449). Kind of assay: qHTS assay to identify small molecule antagonists of the retinoid-related orphan receptor gamma (ROR-gamma) signaling pathway (AID 1159521; further: nearly all actives have a fitted effect of over 50% in size; further: potency means the concentration at half of the fitted maximal effect). An outline of the steps: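 RORγ antagonism is scored from reduced reporter luminescence in Tet-on CHO cells. Induction used 1 uM final doxycycline hyclate for 16 h at 37 C, following a 2 h compound exposure.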

Assay [14] is described as follows: qHTS assay to identify small molecule agonists of the AP-1 signaling pathway - cell viability counter screen (AID 1159525; calls by dose curve; further: nearly all actives have a fitted effect of over 55% in size; further: potency means the concentration at half of the fitted maximal effect). An outline of the steps:
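ME-180 AP-1-bla, 2500 cells/well, Opti-MEM + 0.5% dialyzed FBS; overnight 37 °C; cpd 15-pt titration, 5 h 37 °C; CellTiter-Glo 30 min RT; luminescence read; normalised to TOAB and DMSO controls.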

The nature of assay [15]: qHTS assay to identify small molecule agonists of the AP-1 signaling pathway (AID 1159526; calls by dose curve).
Assay [16] concerns the target Bile acid receptor (Homo sapiens) (UniProt Q96RI1). Kind of assay: qHTS assay to identify small molecule agonists of the farnesoid-X-receptor (FXR) signaling pathway (AID 743220; active means well fitted activation curve with a large enough effect in the signal ratio in the repeat runs, not every such curve was filed as active; the % refers to the signal ratio). The gist of the method: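 Beta-lactamase reporter under UAS control in GeneBLAzer FXR HEK 293T cells (5000/well) measured with LiveBLAzer FRET substrate after 2 h at room temperature. Compound exposure lasted 16 h at 37C.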

A short description of assay [17]: qHTS assay to identify small molecule agonists of the endoplasmic reticulum stress response signaling pathway - cell viability counter screen (AID 1159517; calls by dose curve). An outline of the steps: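 Luminescence readout: CellTiter-Glo, 30 min RT, same wells as the ESRE-bla reporter read. HeLa ESRE-bla, 1,500 cells/well, o/n 37 C; cpd 5 hr 37 C/5% CO2.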

Chain of Peroxisome proliferator-activated receptor delta (Homo sapiens) (Q03181 whole entry, looked up): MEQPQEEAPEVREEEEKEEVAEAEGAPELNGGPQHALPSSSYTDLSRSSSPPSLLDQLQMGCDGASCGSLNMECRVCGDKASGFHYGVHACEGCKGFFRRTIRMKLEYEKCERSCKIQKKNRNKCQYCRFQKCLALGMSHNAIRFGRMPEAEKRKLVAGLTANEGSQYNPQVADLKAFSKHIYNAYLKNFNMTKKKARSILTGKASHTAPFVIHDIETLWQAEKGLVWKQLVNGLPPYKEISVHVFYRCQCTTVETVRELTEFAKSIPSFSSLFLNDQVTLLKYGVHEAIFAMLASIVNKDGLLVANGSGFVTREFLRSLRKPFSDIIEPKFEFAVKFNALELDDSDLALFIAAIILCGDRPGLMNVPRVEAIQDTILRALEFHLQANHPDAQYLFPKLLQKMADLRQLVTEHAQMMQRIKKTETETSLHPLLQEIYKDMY
Chain of Vitamin D3 receptor (Homo sapiens) (P11473 whole entry, looked up): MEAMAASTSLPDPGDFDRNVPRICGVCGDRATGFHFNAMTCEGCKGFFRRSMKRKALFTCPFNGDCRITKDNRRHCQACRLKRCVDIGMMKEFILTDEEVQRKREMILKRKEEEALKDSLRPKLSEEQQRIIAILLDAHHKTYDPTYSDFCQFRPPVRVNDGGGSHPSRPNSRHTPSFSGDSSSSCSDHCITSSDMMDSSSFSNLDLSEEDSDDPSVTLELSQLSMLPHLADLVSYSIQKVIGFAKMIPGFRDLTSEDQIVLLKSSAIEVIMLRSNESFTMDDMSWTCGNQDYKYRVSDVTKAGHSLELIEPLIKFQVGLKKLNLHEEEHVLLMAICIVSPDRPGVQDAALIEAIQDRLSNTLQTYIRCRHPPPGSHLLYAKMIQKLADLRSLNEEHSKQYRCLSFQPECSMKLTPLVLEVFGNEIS
Chain of Bile acid receptor (Homo sapiens) (Q96RI1 whole entry, looked up): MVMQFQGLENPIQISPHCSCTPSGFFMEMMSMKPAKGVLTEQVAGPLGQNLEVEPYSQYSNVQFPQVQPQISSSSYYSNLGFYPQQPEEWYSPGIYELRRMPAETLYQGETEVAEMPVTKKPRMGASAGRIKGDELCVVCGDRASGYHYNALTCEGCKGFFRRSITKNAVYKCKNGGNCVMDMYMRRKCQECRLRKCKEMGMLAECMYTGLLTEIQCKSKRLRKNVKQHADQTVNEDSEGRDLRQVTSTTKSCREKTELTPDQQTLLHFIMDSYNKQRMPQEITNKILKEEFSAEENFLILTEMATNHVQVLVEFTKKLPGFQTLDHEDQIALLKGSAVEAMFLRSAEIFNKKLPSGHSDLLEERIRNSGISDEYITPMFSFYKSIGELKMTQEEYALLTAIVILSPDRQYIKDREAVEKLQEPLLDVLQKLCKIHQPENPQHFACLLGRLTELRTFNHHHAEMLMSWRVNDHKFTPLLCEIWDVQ

Regarding `COc1ccc(OC)c(CC(C)N)c1` (stereo not given), the Potency entry in assay [1], in assay [2], in assay [3], in [4], in assay [5] and in [6] was “inactive” each time. The Potency entry in assay [7], in assay [8], in [9], in assay [10], in assay [11] and in assay [12] was “inactive” throughout. Also, the Potency entry in [13], in assay [14] and in assay [15] was “inactive” each time.
Take `C[C@H]1O[C@@H](O[C@H]2[C@@H](O)C[C@H](O[C@H]3[C@@H](O)C[C@H](O[C@H]4CC[C@@]5(C)[C@H](CC[C@@H]6[C@@H]5CC[C@]5(C)[C@@H](C7=CC(=O)OC7)CC[C@]65O)C4)O[C@@H]3C)O[C@@H]2C)C[C@H](O)[C@@H]1O`: the Potency in assay [1] was 0.119 µM (active); in assay [3], 19.6 nM (active) and 84.1 nM (active); in assay [5] it was 0.0311 µM (active); in assay [6] it was 13.9 nM (active); in assay [9] it was 15.6 nM (active) and 106 nM (active); in [10], 8.8 nM (active) and 84.9 nM (active). Moreover, the Potency in assay [11] was 0.124 µM (active); in [13], 5.48 µM (active) and 16.8 µM (active). Besides, in assay [16], the call was inactive. The Potency result in [12] is “inactive”.
On to `COC12CC[C@@]3(C[C@@H]1C(C)(O)C(C)(C)C)[C@H]1Cc4ccc(O)c5c4[C@@]3(CCN1CC1CC1)[C@H]2O5` (stereo not given in full), for which the Potency in assay [1] is 48.2 µM (active); in assay [11], 54.6 µM (active); in [12], 60.7 µM (active); in [13] it was 54.1 µM (active); in [14], 54.6 µM (active). Further, in [16], the outcome was inactive. For the same molecule, in assay [10], the Potency entry is “inactive”.
With `C[C@H]1CC[C@@H]2[C@@H](C)[C@H]3[C@H](C[C@H]4[C@@H]5CC=C6CC(O[C@@H]7O[C@H](CO)[C@H](O)[C@H](O[C@@H]8O[C@H](CO)[C@@H](O)[C@H](O)[C@H]8O)[C@H]7O[C@H]7O[C@@H](C)[C@H](O)[C@@H](O)[C@H]7O)CC[C@]6(C)[C@H]5CC[C@]34C)N2C1` (stereo not given in full), the Potency in assay [1] is 1.43 µM (active); in assay [3], 25.3 µM (active); in assay [5], 8.02 µM (active); in assay [6] it was 14300 nM (active); in assay [11], 56.7 µM (active); in assay [12] it was 28.2 µM (active). Moreover, in [14], the Potency is 20.1 µM (active). The Potency result in assay [2], in assay [4], in assay [7], in assay [8], in [9] and in assay [10] was “inactive” throughout. For the same molecule, the Potency result in assay [13] is “inactive”.
In the case of `O=c1c(C2CC(c3ccc(-c4ccc(Br)cc4)cc3)Cc3ccccc32)c(O)sc2ccccc12` (stereo not given), the Potency entry in assay [3], in assay [6], in [8], in assay [11], in [12] and in [15] was “inactive” in each case. In addition, in [13], the Potency was 2.66 µM (active).
As for `COc1cc(C=O)cc2c1[C@H](COC(N)=O)[C@]1(OC(C)=O)ON2C[C@H]2[C@@H]1N2C(C)=O`, the Potency result in assay [2], in assay [3], in [7], in [9], in assay [10] and in assay [11] was “inactive” each time. Also, the Potency result in assay [12], in assay [14] and in assay [15] was “inactive” in each case.
As to `BrC(Br)C(Br)(Br)Br`, the Potency in assay [3] is 39.1 µM (active). In assay [16], the outcome was inactive. Further, the Potency entry in assay [6], in [7], in assay [11], in assay [17], in assay [14] and in [15] was “inactive” each time.
For the molecule `CC(C)CC(C)(c1ccc(O)cc1)c1ccc(O)cc1`, the outcome in assay [16] was inactive. The Potency in [6] is 55.1 µM (active) and inactive; in [8] it was 54.9 µM (active); in assay [9], 49 µM (active); in [11], 49.1 µM (active); in assay [13], 43.4 µM (active) and 48.6 µM (active); in assay [14], 43.8 µM (active).
For the molecule `CCCSP(=O)(OCC)SCCC`, the molecule was called inactive in assay [16]. The Potency entry in assay [7], in assay [9], in assay [11], in [12], in assay [13] and in assay [14] was “inactive” in each case. Also, the Potency entry in assay [15] was “inactive”.
